# Assay results as given in the supplement of paper PMC6555819.
# Assays:
# Experiment in all cases: PBM binding z-score (relative to random genomic background probes); higher = stronger binding; sequences stand for … in GC…GCGATTGACAGCGTAGAATGAAGG
# [1] = test system: FXR:RXRa (NR concentration 270 nM, RXRa partner concentration 90 nM)
# Outline: (§1)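 Custom Agilent 4×180K protein-binding microarrays carried double-stranded probes. Their 34-nt variable regions held direct-repeat seeds, single-nucleotide variants, half-site ablations and random human genomic background sequences. Arrays were incubated 1 h with ligand-free nuclear receptor dimers in PBS pH 7.4, 2% milk, 0.02% Triton X-100, 1 mM DTT, 0.2 mg/mL BSA and 0.4 mg/ml salmon testes DNA. Antibodies against each partner (one per run) detected binding, and scanned fluorescence was regression-normalized. Binding z-scores use random background probes as reference.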
# [2] = test system: LXRa:RXRa (NR concentration 270 nM, RXRa partner concentration 90 nM)
# Outline: as §1
# [3] = test system: LXRa homodimer (NR concentration 270 nM)
# Outline: as §1
# [4] = test system: LXRb:RXRa (NR concentration 270 nM, RXRa partner concentration 90 nM)
# Outline: as §1
# [5] = test system: LXRb homodimer (NR concentration 270 nM)
# Outline: as §1
# [6] = test system: PPARa:RXRa (NR concentration 270 nM, RXRa partner concentration 90 nM)
# Outline: as §1
# [7] = test system: PPARg:RXRa (NR concentration 180 nM, RXRa partner concentration 90 nM)
# Outline: as §1
# [8] = test system: PPARg:RXRa 270nM:90nM, anti-RXR (NR concentration 270 nM, RXRa partner concentration 90 nM)
# Outline: as §1
# [9] = test system: PPARg:RXRa 30nM:10nM, anti-RXR (NR concentration 30 nM, RXRa partner concentration 10 nM)
# Outline: as §1
# [10] = test system: PPARg:RXRa 90nM:30nM, anti-RXR (NR concentration 90 nM, RXRa partner concentration 30 nM)
# Outline: as §1
# [11] = test system: PPARg:RXRa DBDmut IVT, anti-RXR (DBD mutation: RXRa K156A/R161A, NR concentration 270 nM, RXRa partner concentration 90 nM)
# Outline: as §1
# [12] = test system: PPARg:RXRa IVT, anti-PPARg (NR concentration 270 nM, RXRa partner concentration 90 nM)
# Outline: as §1
# [13] = test system: PPARg DBDmut:RXRa IVT, anti-PPARg (DBD mutation: PPARg1 K132A/R137A, NR concentration 270 nM, RXRa partner concentration 90 nM)
# Outline: as §1
# [14] = test system: PPARg DBDmut IVT, anti-PPARg (DBD mutation: PPARg1 K132A/R137A, NR concentration 270 nM)
# Outline: as §1
# [15] = test system: PPARg homodimer (NR concentration 180 nM)
# Outline: as §1
# [16] = test system: PXR:RXRa (NR concentration 270 nM, RXRa partner concentration 90 nM)
# Outline: as §1
# [17] = test system: PXR homodimer (NR concentration 270 nM)
# Outline: as §1
# [18] = test system: RARa:RXR (NR concentration 270 nM, RXRa partner concentration 90 nM)
# Outline: as §1
# [19] = test system: RARa homodimer (NR concentration 270 nM)
# Outline: as §1
# [20] = test system: RARb:RXRa (NR concentration 270 nM, RXRa partner concentration 90 nM)
# Outline: as §1
sequence,measurement,setting,value
CAAACTAAGTCACGAAAGGTCAAAGTCGAATGAC,PBM binding z-score,[1],5.23
same,PBM binding z-score,[2],6.68
same,PBM binding z-score,[3],6.01
same,PBM binding z-score,[4],5.99
same,PBM binding z-score,[5],2.17
same,PBM binding z-score,[6],5.89
same,PBM binding z-score,[7],4.13
same,PBM binding z-score,[8],4.96
same,PBM binding z-score,[9],2.48
same,PBM binding z-score,[10],4.04
same,PBM binding z-score,[11],2.8
same,PBM binding z-score,[12],3.64
same,PBM binding z-score,[13],0.905
same,PBM binding z-score,[14],0.93
same,PBM binding z-score,[15],3.63
same,PBM binding z-score,[16],6.08
same,PBM binding z-score,[17],2.1
same,PBM binding z-score,[18],6.41
same,PBM binding z-score,[19],1.43
same,PBM binding z-score,[20],4.83
CCAACGAGGGCATGAGTTGATAGCAAATGCCGAT,PBM binding z-score,[1],0.351
same,PBM binding z-score,[2],0.134
same,PBM binding z-score,[3],-0.411
same,PBM binding z-score,[4],-0.153
same,PBM binding z-score,[5],-0.701
same,PBM binding z-score,[6],0.994
same,PBM binding z-score,[7],1.05
same,PBM binding z-score,[8],0.858
same,PBM binding z-score,[9],-0.155
same,PBM binding z-score,[10],0.242
same,PBM binding z-score,[11],1.66
same,PBM binding z-score,[12],1.08
same,PBM binding z-score,[13],-0.303
same,PBM binding z-score,[14],-0.467
same,PBM binding z-score,[15],-0.0585
same,PBM binding z-score,[16],0.213
same,PBM binding z-score,[17],-0.173
same,PBM binding z-score,[18],0.447
same,PBM binding z-score,[19],-0.402
same,PBM binding z-score,[20],1.69
CCTACTGGGCCATCAGGTCATTGACATCAACGTT,PBM binding z-score,[1],2.17
same,PBM binding z-score,[2],1.67
same,PBM binding z-score,[3],1.29
same,PBM binding z-score,[4],2.01
same,PBM binding z-score,[5],-0.379
same,PBM binding z-score,[6],2.7
same,PBM binding z-score,[7],3.12
same,PBM binding z-score,[8],3.54
same,PBM binding z-score,[9],1.46
same,PBM binding z-score,[10],2.55
same,PBM binding z-score,[11],4.78
same,PBM binding z-score,[12],5.02
same,PBM binding z-score,[13],0.0284
same,PBM binding z-score,[14],0.33
same,PBM binding z-score,[15],1.3
same,PBM binding z-score,[16],1.67
same,PBM binding z-score,[17],0.415
same,PBM binding z-score,[18],2.15
same,PBM binding z-score,[19],0.278
same,PBM binding z-score,[20],2.09
AGTCAAAGTTCAAGACGAGGTAACGTAAAGCACG,PBM binding z-score,[1],6.21
same,PBM binding z-score,[2],5.72
same,PBM binding z-score,[3],2.72
same,PBM binding z-score,[4],3.19
same,PBM binding z-score,[5],0.519
same,PBM binding z-score,[6],4.72
same,PBM binding z-score,[7],6.2
same,PBM binding z-score,[8],6.17
same,PBM binding z-score,[9],3.81
same,PBM binding z-score,[10],5.35
same,PBM binding z-score,[11],0.127
same,PBM binding z-score,[12],2.85
same,PBM binding z-score,[13],1.37
same,PBM binding z-score,[14],1.3
same,PBM binding z-score,[15],3.22
same,PBM binding z-score,[16],4.49
same,PBM binding z-score,[17],2.5
same,PBM binding z-score,[18],4.02
same,PBM binding z-score,[19],1.38
same,PBM binding z-score,[20],4.84
CGTCCAAGGGCATAGGAGGTCAGTGAAGACAGAT,PBM binding z-score,[1],3.02
same,PBM binding z-score,[2],5.05
same,PBM binding z-score,[3],1.32
same,PBM binding z-score,[4],2.56
same,PBM binding z-score,[5],-0.901
same,PBM binding z-score,[6],3.11
same,PBM binding z-score,[7],1.15
same,PBM binding z-score,[8],1.38
same,PBM binding z-score,[9],-0.000502
same,PBM binding z-score,[10],0.667
same,PBM binding z-score,[11],0.6
same,PBM binding z-score,[12],2.11
same,PBM binding z-score,[13],-0.528
same,PBM binding z-score,[14],-0.863
same,PBM binding z-score,[15],1.67
same,PBM binding z-score,[16],4.38
same,PBM binding z-score,[17],1.16
same,PBM binding z-score,[18],3
same,PBM binding z-score,[19],0.923
same,PBM binding z-score,[20],3.53
ACTATTAGTTGAGACGAGGGCATCCGATAGGTTG,PBM binding z-score,[1],0.433
same,PBM binding z-score,[2],-0.0452
same,PBM binding z-score,[3],0.0875
same,PBM binding z-score,[4],-0.216
same,PBM binding z-score,[5],0.112
same,PBM binding z-score,[6],0.0329
same,PBM binding z-score,[7],0.689
same,PBM binding z-score,[8],-0.118
same,PBM binding z-score,[9],0.0451
same,PBM binding z-score,[10],0.0642
same,PBM binding z-score,[11],0.0561
same,PBM binding z-score,[12],-0.111
same,PBM binding z-score,[13],1.09
same,PBM binding z-score,[14],0.274
same,PBM binding z-score,[15],-0.612
same,PBM binding z-score,[16],1.7
same,PBM binding z-score,[17],0.926
same,PBM binding z-score,[18],0.817
same,PBM binding z-score,[19],0.577
same,PBM binding z-score,[20],0.742
ACTAGCAGGCCAAGTTTGGGTCAATCAAACAAAG,PBM binding z-score,[1],0.471
same,PBM binding z-score,[2],0.228
same,PBM binding z-score,[3],-0.484
same,PBM binding z-score,[4],0.918
same,PBM binding z-score,[5],-1.03
same,PBM binding z-score,[6],1.55
same,PBM binding z-score,[7],-0.0982
same,PBM binding z-score,[8],0.263
same,PBM binding z-score,[9],-0.327
same,PBM binding z-score,[10],-0.105
same,PBM binding z-score,[11],0.842
same,PBM binding z-score,[12],0.959
same,PBM binding z-score,[13],-0.753
same,PBM binding z-score,[14],-0.879
same,PBM binding z-score,[15],0.326
same,PBM binding z-score,[16],0.526
same,PBM binding z-score,[17],-0.382
same,PBM binding z-score,[18],1.33
same,PBM binding z-score,[19],-0.558
same,PBM binding z-score,[20],1.65
